# According to PubChem BioAssay (NCI):
# Compounds without any hit were thinned out: in the full panel of roughly 83,000, 20% have a hit.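 In brief: 96-well plates, 48 h treatment, single concentration, percent growth endpoint.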 A number with no mark means an inactive call. Calls of active or inactive are those of the source. The calls were made as follows: active = growth percent below 10; inactive = the rest.
# Experiments:
# Test in all cases: NCI-60 one-dose screen, 48 h (100 = growth as untreated, 0 = no growth, -100 = all killed)
# Conditions in all cases: 10 µM unless noted
# NCI-H23 lung = system: NCI-H23 lung
# NCI-H226 lung = system: NCI-H226 lung
# NCI-H322M lung = system: NCI-H322M lung
# HOP-62 NSCLC = system: HOP-62 NSCLC
# NCI-H460 lung = system: NCI-H460 lung
# A549/ATCC NSCLC = system: A549/ATCC NSCLC
# 786-0 renal = system: 786-0 renal
# COLO 205 colon = system: COLO 205 colon
# DU-145 prostate = system: DU-145 prostate
# K-562 leukemia = system: K-562 leukemia
# MALME-3M melanoma = system: MALME-3M melanoma
# MDA-MB-231 breast = system: MDA-MB-231 breast
# RXF 393 renal = system: RXF 393 renal
# SF-268 CNS = system: SF-268 CNS
# SF-295 CNS = system: SF-295 CNS
# SF-539 CNS = system: SF-539 CNS
# UACC-257 melanoma = system: UACC-257 melanoma
# M14 melanoma = system: M14 melanoma
SMILES,growth (NCI-H23 lung),growth (NCI-H226 lung),growth (NCI-H322M lung),growth (HOP-62 NSCLC),growth (NCI-H460 lung),growth (A549/ATCC NSCLC),growth (786-0 renal),growth (COLO 205 colon),growth (DU-145 prostate),growth (K-562 leukemia),growth (MALME-3M melanoma),growth (MDA-MB-231 breast),growth (RXF 393 renal),growth (SF-268 CNS),growth (SF-295 CNS),growth (SF-539 CNS),growth (UACC-257 melanoma),growth (M14 melanoma)
CSc1nc(N)n2nccc2n1,107%,83.9%,102%,89.6%,104%,102%,97.2%,105%,117%,96.6%,95.3%,100%,112%,118%,95.7%,–,–,–
N#Cc1ccc(OCc2nc(N)nc(N)c2-c2ccc(Cl)c(Cl)c2)cc1,36.3%,45.8%,40.6%,9.96% (active),14.1%,7.74% (active),25.8%,45.5%,34.3%,12.6%,49.5%,50.7%,46%,33.6%,3.74% (active),22.7%,22.8%,27.6%
CCCCCCCCCCCCOC(=O)/C=C\C(=O)NC(N)=O,110%,96.8%,111%,101%,93.2%,81.6%,89.9%,111%,95.4%,44.2%,102%,93.5%,69.3%,107%,102%,95.5%,85.2%,93.6%
COC(=O)C(N)CC(C)C (configuration not stated),107%,97.1%,106%,110%,108%,103%,96.7%,114%,101%,88.8%,95.2%,-50.4% (active),98.2%,96.8%,109%,112%,102%,92.6%
CN(C)CCOC(=O)C(C)(C)C,114%,98%,107%,112%,103%,101%,110%,116%,122%,101%,105%,93.9%,102%,121%,108%,109%,92.5%,98.3%
COc1ccc(C2CC(=O)c3c(O)cc(OC4OC(COC5OC(C)C(O)C(O)C5O)C(O)C(O)C4O)cc3O2)cc1O (configuration not stated),105%,105%,81.7%,10.3%,110%,98.3%,100%,112%,136%,167%,96.1%,111%,111%,112%,87.8%,98.7%,95.5%,98.7%
COc1cc2cn3c4ccc(O)cc4[nH]c(=O)c3c2cc1OC,-6.02% (active),8.14% (active),1.3% (active),4.45% (active),-55.7% (active),10.6%,1.09% (active),-19.5% (active),3.02% (active),3.94% (active),1.16% (active),30.9%,26.8%,18.1%,-11% (active),5.31% (active),-10.1% (active),–
CC(C)CCCCCOC(=O)c1ccccc1SSc1ccccc1C(=O)OCCCCCC(C)C,108%,97.3%,132%,99.8%,108%,99.2%,104%,109%,112%,96.3%,110%,99.5%,120%,110%,105%,99.4%,102%,–
COC(=O)c1cc(O)c2cc3c(cc2c1-c1cc(OC)c(OC)c(OC)c1)OCO3,49.9%,50.6%,59.9%,28%,14.7%,45.1%,29.6%,5.08% (active),40.6%,15.4%,48.3%,40.2%,-31.3% (active),47.8%,26.3%,13.3%,60.1%,19%
